Test systems include HCT-15 colon; HT29 colon; SNB-75 CNS; SNB-19 CNS; U251 CNS; PC-3 prostate; SK-MEL-5 melanoma; UACC-62 melanoma; LOX IMVI melanoma; SK-MEL-28 melanoma.
Test in all cases: NCI-60 one-dose screen, 48 h (100 = growth as untreated, 0 = no growth, -100 = all killed)
What all share (conditions): 10 µM unless noted

Several values for one entry are separate records, joined by “and”; a condition that tells them apart may be missing. Equal entries are not always repeated. Compounds without any hit were thinned out: in the full panel of roughly 83,000, 20% have a hit.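 Single-concentration screen, 48 h exposure, 96-well plates. Endpoint: percent growth. Below 10 = active.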 Activity calls are given as the source filed them.

For `O=C(N/N=C/c1c[nH]c2ccccc12)Nc1ccccc1Cl`, the growth in the experiment with HCT-15 colon was 7.73% (active); in the experiment on HT29 colon it was -24.2% (active); in the experiment on SNB-75 CNS, 5.18% (active); with SNB-19 CNS, 32.8% (inactive); in the experiment on U251 CNS, 13.7% (inactive); in the experiment on PC-3 prostate it was 26.5% (inactive). In addition, the growth is -38.6% (active) with SK-MEL-5 melanoma, 11.4% (inactive) in the experiment on UACC-62 melanoma, -45.1% (active) in the experiment with LOX IMVI melanoma and 39.7% (inactive) in the experiment on SK-MEL-28 melanoma.

Regarding `COc1ccc2[nH]c(O)c(N=Nc3nc(-c4ccc(Cl)cc4)cs3)c2c1`, the growth is -53.3% (active) with HCT-15 colon; -18.4% (active) with HT29 colon; -66.9% (active) with SNB-75 CNS; 24.1% (inactive) in the experiment on SNB-19 CNS; -75.6% (active) in the experiment on U251 CNS; -10.5% (active) with PC-3 prostate. For the same compound, the growth was 8.45% (active) in the experiment on SK-MEL-5 melanoma, -32.3% (active) with UACC-62 melanoma, -54.9% (active) in the experiment with LOX IMVI melanoma and -24.2% (active) in the experiment on SK-MEL-28 melanoma.

For the compound `O=C(Cn1c(-c2ccccc2)nc2ccccc21)N=Nc1c(O)[nH]c2ccc(Cl)cc12`, the growth is 7.61% (active) with HCT-15 colon; 2.44% (active) in the experiment on HT29 colon; -49.5% (active) in the experiment on SNB-75 CNS; -4.56% (active) in the experiment on SNB-19 CNS; 13.4% (inactive) in the experiment on U251 CNS; 21.7% (inactive) in the experiment with PC-3 prostate. In addition, the growth with SK-MEL-5 melanoma was 10.7% (inactive); with UACC-62 melanoma it was -2.77% (active); in the experiment with LOX IMVI melanoma it was 8.05% (active); in the experiment on SK-MEL-28 melanoma, -51% (active).

Take `COC(=O)c1cc(C(=O)C(C)(C)C)n2c3ccccc3c3ccccc3c12`: the growth is 65.6% (inactive) with HCT-15 colon; 99.4% (inactive) with HT29 colon; 84.1% (inactive) in the experiment on SNB-75 CNS; 109% (inactive) with SNB-19 CNS; 97% (inactive) in the experiment on U251 CNS; 59.2% (inactive) in the experiment on PC-3 prostate. Also, the growth with SK-MEL-5 melanoma is 88.6% (inactive); with UACC-62 melanoma it was 66.7% (inactive); with LOX IMVI melanoma, 91.1% (inactive); in the experiment with SK-MEL-28 melanoma, 99.2% (inactive).

On to `COc1ccc(NC(=O)NN2C(=O)c3ccccc3N(C)C2c2ccc(OC)cc2)cc1` (stereo not given), for which the growth is 103% (inactive) in the experiment on HCT-15 colon; 109% (inactive) in the experiment with HT29 colon; 91% (inactive) with SNB-75 CNS; 94% (inactive) in the experiment with SNB-19 CNS; 105% (inactive) in the experiment with U251 CNS; 89.2% (inactive) with PC-3 prostate. The growth in the experiment with SK-MEL-5 melanoma was 92.6% (inactive); in the experiment on UACC-62 melanoma it was 78.1% (inactive); in the experiment on LOX IMVI melanoma it was 98.1% (inactive); with SK-MEL-28 melanoma, 102% (inactive).

`COc1cc(C=O)ccc1Oc1nc(Nc2ccc(F)cc2)nc(N(C)C)n1`: the growth in the experiment on HCT-15 colon is 88.4% (inactive) and 18.6% (inactive); in the experiment with HT29 colon it was 105% (inactive) and 69.2% (inactive); in the experiment with SNB-75 CNS, 47.7% (inactive) and 58.3% (inactive); in the experiment on SNB-19 CNS, 87.6% (inactive) and 68.2% (inactive); in the experiment on U251 CNS it was 85% (inactive) and 36.5% (inactive); with PC-3 prostate it was 90.3% (inactive) and 61.7% (inactive). The growth with SK-MEL-5 melanoma is 32.3% (inactive) and 76.3% (inactive); in the experiment on UACC-62 melanoma, 63% (inactive) and 85.7% (inactive); with LOX IMVI melanoma it was 54.3% (inactive); in the experiment with SK-MEL-28 melanoma it was 99.9% (inactive) and 84.4% (inactive).

In the case of `O=c1ccc(Cn2c(C(F)(F)F)cc3c(Cl)ncnc32)c[nH]1`, the growth in the experiment on HCT-15 colon is 0.0667% (active); in the experiment with HT29 colon, 78.1% (inactive); in the experiment with SNB-75 CNS, 13.1% (inactive); in the experiment on SNB-19 CNS, 47.4% (inactive); in the experiment with U251 CNS, 98.5% (inactive); in the experiment on PC-3 prostate it was 78.4% (inactive). For the same compound, the growth with SK-MEL-5 melanoma was 6.31% (active); with UACC-62 melanoma it was 19.3% (inactive); in the experiment with LOX IMVI melanoma, -61.8% (active); in the experiment on SK-MEL-28 melanoma, 40.8% (inactive).

On to `CSc1ccc(OCc2nc3ccccc3n2-c2cccc(NS(C)(=O)=O)c2)cc1`, for which the growth in the experiment on HCT-15 colon was 115% (inactive) and 93.4% (inactive); in the experiment with HT29 colon, 109% (inactive) and 110% (inactive); with SNB-75 CNS, 79.6% (inactive) and 68.9% (inactive); in the experiment with SNB-19 CNS it was 102% (inactive) and 85.6% (inactive); in the experiment on U251 CNS, 104% (inactive) and 76.9% (inactive); with PC-3 prostate, 80.5% (inactive) and 93.4% (inactive). In addition, the growth in the experiment with SK-MEL-5 melanoma was 98% (inactive) and 104% (inactive); in the experiment on UACC-62 melanoma, 86.1% (inactive) and 100% (inactive); in the experiment with LOX IMVI melanoma it was 88.9% (inactive); in the experiment on SK-MEL-28 melanoma it was 119% (inactive) and 99.1% (inactive).

As to `COc1ccc(C(=O)C[n+]2cccc3c4ccccc4ccc32)cc1`, the growth was 87.5% (inactive) in the experiment with HCT-15 colon; 20.4% (inactive) in the experiment with HT29 colon; 82.1% (inactive) in the experiment with SNB-75 CNS; 31.4% (inactive) with SNB-19 CNS; 28.2% (inactive) with U251 CNS; 27.5% (inactive) with PC-3 prostate. The growth in the experiment on SK-MEL-5 melanoma is -31.4% (active); in the experiment on UACC-62 melanoma, 55.7% (inactive); in the experiment on LOX IMVI melanoma, 46.1% (inactive); with SK-MEL-28 melanoma, 67% (inactive).

In the case of `CC(C)(C)c1ccc(OCc2nc3ccccc3n2-c2cccc(N)c2)cc1`, the growth in the experiment on HCT-15 colon is 39.3% (inactive) and 103% (inactive); in the experiment on HT29 colon, 30.8% (inactive) and 110% (inactive); in the experiment on SNB-75 CNS, 56.9% (inactive) and 120% (inactive); with SNB-19 CNS it was 75.3% (inactive) and 100% (inactive); in the experiment with U251 CNS it was 59.3% (inactive) and 105% (inactive); with PC-3 prostate, 35.2% (inactive) and 99.9% (inactive). Moreover, the growth in the experiment with SK-MEL-5 melanoma was 5.56% (active) and 98.9% (inactive); in the experiment on UACC-62 melanoma it was 55.3% (inactive) and 98.3% (inactive); with LOX IMVI melanoma it was 54.7% (inactive) and 97.9% (inactive); in the experiment with SK-MEL-28 melanoma, 79.4% (inactive) and 121% (inactive).

For the compound `N#CC1=C(c2ccco2)Nc2c(c(-c3ccccc3)nn2-c2ccccc2)C12C(=O)Nc1ccc(Br)cc12` (stereo not given), the growth is 38.6% (inactive) with HCT-15 colon; 49.5% (inactive) in the experiment on HT29 colon; -8.95% (active) in the experiment with SNB-75 CNS; 60% (inactive) with SNB-19 CNS; 1.85% (active) with U251 CNS; 24.1% (inactive) in the experiment on PC-3 prostate. The growth is 59% (inactive) in the experiment with SK-MEL-5 melanoma, 51.5% (inactive) in the experiment with UACC-62 melanoma, 21.3% (inactive) in the experiment on LOX IMVI melanoma and 67.5% (inactive) in the experiment with SK-MEL-28 melanoma.

The values above are taken from PubChem BioAssay (NCI).
